PubChem BioAssay
Activity calls are given as the source filed them.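 The calls were made as follows: active = compound that reduces growth-factor-driven endothelial tube area in a mixed cell culture, no cutoff stated; inactive = the rest.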

Assay: inhibition of endothelial tube formation, primary screen, imaging, VEGF stimulated, CD31 staining, tube area, NPC library (AID 1117340)
Details: VEGF-stimulated ADSC/ECFC co-culture, at 10 µM, hits give high values

Tube area decrease, active:
CCOC(=O)N1CCC(Nc2ccc(Cl)cc2N)CC1 41.4%
CC[C@@H]([C@H](C)O)n1ncn(-c2ccc(N3CCN(c4ccc(OC[C@@H]5CO[C@@](Cn6cncn6)(c6ccc(F)cc6F)C5)cc4)CC3)cc2)c1=O 97.9%
OC[C@H]1O[C@@H](n2cnc3c(=S)nc[nH]c32)[C@H](O)[C@@H]1O 95.4%
CCCCCCCC/C=C\CCCCCCCCN 90%

Tube area decrease, inactive:
OCCCc1ccccc1 -11.1%
Nc1ncnc2c1ncn2Cc1c(F)cccc1Cl -5%
Cc1nc2n(c(=O)c1CCN1CCC(C(=O)c3ccc(F)cc3)CC1)CCS2 14.8%
COC(=O)c1cc(Cl)c(NC(C)=O)cc1OC -7.7%
CC(C(=O)O)c1ccc(/C=C2\CCCCC2=O)cc1 (configuration not stated) 0.5%
Cn1c(O)c(N=NC(N)=S)c2ccccc21 28.1%
CCOC(=O)CN1CCCC1=O -17.2%
COC(=O)/C=C(/C)N -6%
CCCN(CCc1cccs1)[C@H]1CCc2c(O)cccc2C1 0.6%
COc1ccc(S(=O)(=O)N2c3ccc(Cl)cc3[C@@](O)(c3ccccc3Cl)[C@H]2C(=O)N2CCC[C@@H]2C(N)=O)cc1OC -23.5%
C/C(=N/NC(=O)c1ccncc1)C(=O)O -6.8%
O=C(O)Cc1ccc(CCNS(=O)(=O)c2ccc(Cl)cc2)cc1 3.3%
CCOC(CN1CCN(CC(C)C(=O)c2ccccc2)CC1)c1ccccc1 (configuration not stated) 14%
